Among all 53,000 sequences or so, about 3,700 (7%) were called active.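 Rule for the calls: active = gene knockdowns whose robust z-score for IL-1 alpha signal is at least 2 or at most -2, so actives lie on both sides; inactive = the rest.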 The entries come from a sample that favours actives as a whole.
test: Components of the Cytosolic LPS Sensing Pathway: Gene Identification via Genome-wide siRNA Screen; conditions: RAW264.7 macrophages, IL-1a HTRF, actives lie on both sides, screened at 100 nM (by protocol), cells primed 5 h with Pam3CSK4 first;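 note: robust z of the log signal after scaling to non-targeting control siRNA wells of the plate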
How it was run: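 Mouse macrophage line RAW264.7 is transfected with siRNA (100 nM final), grown 48h, primed with TLR ligand Pam3CSK4 5 h and given intracellular LipidA 24 h. IL-1a in supernatant is read by HTRF and viability by luminescence.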

z-score, inactive:
GCUCUCACAGGAUAAGGCUTT against Cryga -0.126
GCUAACUUACCCAAAGAAATT against Tnfaip3 1.41
GCAAGAAACGGGAACUAUUTT against Mettl7b 1.25
GCUACGAGCAGUUUUUAUUTT against Ptgs1 0.885
GGAGAUCUUCAACUGCCACTT against Rps6kl1 0.842
CCACUUAGGUUAGAAAGAATT against R3hdm1 -0.77
GGAAGUAUUAAUGUACAACTT against Msmo1 0.0519
GGAGAUUGACCUGGUCAACTT against Cav1 1.44
GCAUCUGGUAAAAGGAGCATT against Rpap1 0.956
GGAACUGAUCUGGAAGAAUTT against Sord -0.392
CCCGUUGUAUACAAAUACCTT against Tmem41b 0.579
GGAUGUGGCUGCUUUGAAGTT against Mettl27 -1.38
GUAGAGUGAUGAGAGGCCUTT against Vmn1r-ps8 -0.475
GGAUAUGCUGUGAAGUAUUTT against Plekhf2 1.68
GGAAAAUCCCUGUGUCCGATT against Spdye4a -1.34
GGAGAGCAGAUGUGAUUCUTT against Mrm2 -0.561
GGAACAUUCUCUCCUUAUGTT against Ctps -0.168
GGAACCUCUCAGAUUUUCATT against Zfp599 0.828
GCCGAUGAUGAGAAACGACTT against Cd2 -0.279
GUGAAGGCCCAUGGCAAGATT against Hbb-b1 -0.235
CCUAGAGUCUCAGGACUGUTT against Actrt3 0.682
GGUCAGGUAGGGAUAUACATT against Dele1 -1.59
GGCUGAGAAACUGGAUGAATT against Rem1 -0.143
GGUGUGUUUUCAUGUUUUUTT against Rel 0.388
GGAGAUAAAAAUCCAAGCATT against Stx19 0.274
GGUAGACACCUUGUUCUUATT against Nap1l3 1.03
GAGAUGUCCGAAAUGCCAATT against Smco4 1.73
GCCAAACGAACAACAAAACTT against Chrm3 -0.166
GCACUACCUGUAUUAAACUTT against Efhd2 -0.652
GCAGCUCUGCGGAAGCUUUTT against Olfr1350 -0.505
GGGAACCAUCAAUAGGCACTT against Apol7a 0.923
GGAAGGGUUUGUUUGUUUATT against Nkiras1 1.55
GGAUUGUCAGAGAAAGAGATT against Syt3 -0.751
GCAAAUUCCAGUGAAAGCCTT against Papola 1.12
GGCUGUGCAUUAUAUCCUUTT against Lhfpl1 1.2
GGACUACAUCAACCUGGAUTT against Mlf2 0.25
GCAGAAGUCGAGCUAUGUUTT against Zfp365 -1.21
GGAAAAAUCAGUUUCGUCUTT against Dgkq 0.305
GGCACAAGAAAUUUGAUGATT against Gpc6 -1.91
GGGAAAACCAUACAAAAUATT against Olfr228 -0.525
GGACCAGCUGAUCUCAGUATT against Olfr418 -1.94
GGCUCUCAAUUUUAUUUCUTT against Ncaph2 0.894
GCAGGAUUGCAUAUAUCGGTT against Cspg5 -0.672
GCAUCAUGGUCACAAAUGGTT against Ncr1 -0.613
GGAAGAACUUGACCCAGAGTT against Pex16 1.31
GGACGAGAUGAACAGCCUCTT against Chkb 0.0671
CGAGAAGGGAUUUUAGAAGTT against A830018L16Rik -0.92
AUUGGACUUCUACAUGGCUTT against Olfr207 1.43
CCUUCGUAGUCUUGAUGUGTT against Olfr1179 -0.104
GGAACCAAUCAGUUGGUUATT against Taf7 0.395
CCUACGUGAUAUCCUUUUATT against Vrk1 0.0128
GGAGCAUGAGGAUUACUGUTT against Trafd1 0.731
GGAUGGAACAUAUGAUUAGTT against Vmn1r234 0.653
GCGGAACCUAUAUAGGAAUTT against Zfp74 -0.292
GACAGCAACGUGAAAUUAGTT against Xlr -0.828
GCAAUCGAGCUGAAACUAGTT against Hat1 0.721
CCGUUAGAGCUGUUAUUUUTT against Olfr556 0.959
GCGCACACCCUACUUGAUUTT against Pcdh20 1.08
CGAAAACUUCAUAGCUACATT against Hmg20a -1.95
GGAGGGAAAACCACAAGACTT against Dppa4 0.514
GCGAUCAGCAAGCUAAGCCTT against Mettl2 0.117
GGAUCUUCCUCAUCACCCUTT against Ube4a 0.657
GGUGGAGAAAAAUGCAACATT against Clnk -0.429
GCGCACAACAGACUUCUAUTT against Epm2a 0.0628
GGGAUGUGAGGGAAUUAACTT against B4galt3 -1.03
GGAAGAUCGAGAAUGUUCCTT against Ppih 0.174
CGUACCACACGAUGAAUAGTT against Pou4f1 -0.525
GGAAAAAAUCACAUUGACUTT against H2ac6 -0.835
GCUGCUUUACUUAAGAGUUTT against Srf 0.625
GGCGUAUACCGGGAAUCCUTT against Ndrg1 -0.505
GGAGUUUACGGCUAUUGACTT against Adap2 -0.884
GGUUAUGCAUUACUCUCUUTT against Prkdc 0.0207
CCCUACUAUUGACGAAAACTT against Hpn 1.66
GGAUAAAUGCCAUUUUGGATT against Cpeb1 -0.664
GGUCAGUGACAUUAUCAAUTT against Vmn1r237 1.84
GGGAUUUUCAAAGUGAGAATT against Pmaip1 -0.502
GGGCAUUGGCAAGAAAAAGTT against Ahdc1 -0.543
GGUGGAGAGAAAGAGAAAATT against Mcm8 0.767
GCAUGUACCCUCUUUGUAGTT against Gjb6 -0.954
GGCUAUGCAAGUGGAGAGCTT against Nfat5 -0.311
GGGCCACAGGAUCUCACUUTT against 1700009J07Rik -1.88
GGGCUAAGUACCAAACUCATT against Ly6e -1.71
GGAGAUCCAGGCAAUUUUUTT against Pink1 0.779
CCAAACAGGCUUUUUUCCUTT against Snx31 -0.712
GGGAAGGCUGAAUGACUGCTT against Vamp5 0.257
GCGGCACUUUAUCAUUAUCTT against Hint3 0.398
GGUUUAAGCUUUUUGUGGATT against D130079A08Rik 0.0133
GGCCCAAGAGAUUGAUCAATT against Ivd -0.565

z-score, active:
GCUUAGAUCUUACCCACCCTT against Ptcra 2.52
CGUGGACUCUAUAAUCAACTT against Map7d1 2.47
CGGGACAUUCGUGAUCUUATT against Tmem114 -2.38
GGGAAUCGGACCAACUUACTT against Adssl1 3.64
CCGUCCCUAUGAAAUCAGCTT against Lrat 2.28
CCUUGUUACUAUACUACACTT against Ppp1r2 2.59
GCGAUCCUGACUUGUUCAATT against Kdm6b 2.27
GCAAGGACCAAAUUACAUATT against Itgb3bp 2.45
GGGACACGAUGAGGAGUCATT against Cfap410 -2.21
GGUGAAGGUGAACAAGGACTT against Myh9 2.92
GCGGCCUGUGAGAGUUUAUTT against Pcyt1a 3.4
GGACAGCUUGUAAAUUGCCTT against Mup21 -2.05
GGUGAUGCCUGUGAAGACATT against Il3ra 2.04
GGUCUGGUGUUGUAGGAUATT against Map1lc3b 2.71
GGAGUUCGUACCCUUAUCCTT against Rtel1 -2.2
GGCUAUAGGUUUCUGGGAATT against Fzd6 4.94
GGCCAAAGUCCACACAAGUTT against Naaa 2.12
GGACCAAGCCACCAAAACUTT against Vmn1r78 -2.28
GGGCCACUGCCAAAUACUATT against 2510009E07Rik 3.33
GGCUUUUGAAGUAAAUACATT against Pcdhb14 2.65

Source: PubChem BioAssay AID1508600 (Functional Genomics Laboratory (NCATS/FGL), 2020)
